# Data from PubChem BioAssay (NCI).
# About 79,000 compounds went through this panel and 15% of them were active in at least one assay; those are over-represented in the sample as a whole. A number with no mark means an inactive call. Activity calls are given as the source filed them. No stated cut-off is given here; in the data, active means growth inhibition above about 70%; inactive means the rest.
# How the values were obtained:
# [1] = NCI Yeast Anticancer Drug Screen. Data for the rad52 strain (AID 147);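 further: 0% = growth of vehicle-treated control cultures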; settings: S. cerevisiae rad52 mutant growth inhibition, hits give high values
# Summary of the method: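 Read-out: growth inhibition versus vehicle-treated controls. Cells were a DNA repair-deficient yeast strain treated with compounds.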
# [2] = NCI Yeast Anticancer Drug Screen. Data for the wt1 strain (AID 149);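 further: 0% = growth of vehicle-treated wt1 cultures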; settings: S. cerevisiae wt1 strain (SPY 50644) growth inhibition, hits give high values
# Summary of the method: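 Vehicle-normalised growth inhibition; strain wt1; compound exposure.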
# [3] = NCI Yeast Anticancer Drug Screen. Data for the rad50EPP+ strain (AID 151);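 further: 0% = growth of vehicle-treated control cultures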; settings: S. cerevisiae rad50 mutant strain, hits give high values
# Summary of the method: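 Growth inhibition read against vehicle controls in rad50EPP+ yeast, a strain altered in DNA damage repair, after compound exposure.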
# [4] = NCI Yeast Anticancer Drug Screen. Data for the mgt1 strain (AID 153); settings: S. cerevisiae mgt1 mutant growth inhibition, hits give high values
# Summary of the method: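 mgt1 yeast grown with test compound; read-out is growth inhibition versus vehicle-treated cultures.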
# [5] = NCI Yeast Anticancer Drug Screen. Data for the rad50 strain (AID 155);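 further: 0% = growth of vehicle-only cultures of the same strain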; settings: S. cerevisiae rad50 strain growth inhibition, hits give high values
# Summary of the method: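 A DNA repair-deficient yeast mutant serves as the test organism; compound-induced growth inhibition is calculated against vehicle-treated cells.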
# [6] = NCI Yeast Anticancer Drug Screen. Data for the mec2-1 strain (AID 157); settings: S. cerevisiae mec2-1 strain, hits give high values
# Summary of the method: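 Yeast mec2-1 mutant treated with compound. Readout: growth inhibition vs vehicle controls.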
# [7] = NCI Yeast Anticancer Drug Screen. Data for the rad14 strain (AID 159);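 further: 0% = growth of vehicle-treated control cultures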; settings: S. cerevisiae rad14 strain growth inhibition, hits give high values
# Summary of the method: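 Vehicle-treated cultures served as the baseline for growth inhibition of a DNA repair-mutant yeast strain exposed to each compound.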
# [8] = NCI Yeast Anticancer Drug Screen. Data for the sgs1 mgt1 strain (AID 161);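 further: 0% = growth of cultures given vehicle only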; settings: S. cerevisiae sgs1 mgt1 strain, hits give high values
# Summary of the method: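 Mutant yeast exposed to compound; growth scored against vehicle-only wells.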
# [9] = NCI Yeast Anticancer Drug Screen. Data for the CLN2oe strain (AID 163);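 further: 0% = growth of vehicle-only control cultures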; settings: S. cerevisiae CLN2oe strain, hits give high values
# Summary of the method: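 Read-out: yeast growth inhibition, expressed relative to vehicle-only controls. The strain bears an engineered cell-cycle alteration.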
# [10] = NCI Yeast Anticancer Drug Screen. Data for the cln2 rad14 strain (AID 165);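 further: 0% = growth equal to vehicle treated cultures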; settings: S. cerevisiae cln2 rad14 strain, hits give high values
# Summary of the method: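 cln2 rad14 yeast strain; compound exposure; growth inhibition read vs vehicle controls.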
# [11] = NCI Yeast Anticancer Drug Screen. Data for the bub3 strain (AID 167); settings: S. cerevisiae bub3 mutant strain, hits give high values
# Summary of the method: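 Inhibition values come from growth of compound-treated mutant yeast normalised to vehicle-treated controls.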
# [12] = NCI Yeast Anticancer Drug Screen. Data for the sgs1 strain (AID 173);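 further: 0% = growth of vehicle-only control cultures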; settings: S. cerevisiae sgs1 mutant, hits give high values
# Summary of the method: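 Read-out: yeast growth inhibition relative to vehicle controls, following compound exposure of a strain with a defined DNA repair/cell cycle alteration.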
# [13] = NCI Yeast Anticancer Drug Screen. Data for the mlh1 rad18 strain (AID 175); settings: S. cerevisiae mlh1 rad18 strain growth inhibition, hits give high values
# Summary of the method: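 Yeast w/ defined DNA-repair lesions; compound exposure; growth vs vehicle controls → % inhibition.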
# [14] = NCI Yeast Anticancer Drug Screen. Data for the rad18 strain (AID 177); settings: S. cerevisiae rad18 mutant growth inhibition, hits give high values
# Summary of the method: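 Readout: growth inhibition vs vehicle controls. Cells: genetically altered yeast strain, DNA repair defect.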
# [15] = at 5.0 µM (retest, dose inferred, filed as 0.5)
# [16] = at 50.0 µM (retest, dose inferred, filed as 5.0)
compound,measurement,setting,value
CC(C)c1ccc(NC(=S)NC(=O)c2ccccc2)cc1,growth inhibition,[1]; at 1.2 µM,-32%
same,growth inhibition,[1]; at 3.7 µM,-30%
same,growth inhibition,[1]; at 11.0 µM,-19%
same,growth inhibition,[1]; at 33.0 µM,12%
same,growth inhibition,[1]; at 100.0 µM,26%
same,growth inhibition,[2]; at 1.2 µM,-9%
same,growth inhibition,[2]; at 3.7 µM,-22%
same,growth inhibition,[2]; at 11.0 µM,4%
same,growth inhibition,[2]; at 33.0 µM,20%
same,growth inhibition,[2]; at 100.0 µM,41%
same,growth inhibition,[3]; at 1.2 µM,-2%
same,growth inhibition,[3]; at 3.7 µM,4%
same,growth inhibition,[3]; at 11.0 µM,47%
same,growth inhibition,[3]; at 33.0 µM,53%
same,growth inhibition,[3]; at 100.0 µM,58%
same,growth inhibition,[4]; at 1.2 µM,-27%
same,growth inhibition,[4]; at 3.7 µM,-23%
same,growth inhibition,[4]; at 11.0 µM,27%
same,growth inhibition,[4]; at 33.0 µM,52%
same,growth inhibition,[4]; at 100.0 µM,47%
same,growth inhibition,[5]; at 1.2 µM,-27%
same,growth inhibition,[5]; at 3.7 µM,-19%
same,growth inhibition,[5]; [15],10%
same,growth inhibition,[5]; at 11.0 µM,1%
same,growth inhibition,[5]; at 33.0 µM,31%
same,growth inhibition,[5]; [16],31%
same,growth inhibition,[5]; at 50.0 µM,52%
same,growth inhibition,[5]; at 100.0 µM,39%
same,growth inhibition,[6]; at 1.2 µM,-35%
same,growth inhibition,[6]; at 3.7 µM,-19%
same,growth inhibition,[6]; [15],0%
same,growth inhibition,[6]; at 11.0 µM,4%
same,growth inhibition,[6]; at 33.0 µM,23%
same,growth inhibition,[6]; [16],40%
same,growth inhibition,[6]; at 50.0 µM,42%
same,growth inhibition,[6]; at 100.0 µM,38%
same,growth inhibition,[7]; at 1.2 µM,-19%
same,growth inhibition,[7]; at 3.7 µM,0%
same,growth inhibition,[7]; at 11.0 µM,-3%
same,growth inhibition,[7]; at 33.0 µM,42%
same,growth inhibition,[7]; at 100.0 µM,30%
same,growth inhibition,[8]; [15],2%
same,growth inhibition,[8]; [16],69%
same,growth inhibition,[8]; at 50.0 µM,66.6%
same,growth inhibition,[9]; at 1.2 µM,-21%
same,growth inhibition,[9]; at 3.7 µM,-21%
same,growth inhibition,[9]; at 11.0 µM,-2%
same,growth inhibition,[9]; at 33.0 µM,56%
same,growth inhibition,[9]; at 100.0 µM,51%
same,growth inhibition,[10]; [15],17%
same,growth inhibition,[10]; [16],64%
same,growth inhibition,[10]; at 50.0 µM,40.9%
same,growth inhibition,[11]; at 1.2 µM,3%
same,growth inhibition,[11]; at 3.7 µM,41%
same,growth inhibition,[11]; [15],42%
same,growth inhibition,[11]; at 11.0 µM,78% (active)
same,growth inhibition,[11]; at 33.0 µM,86% (active)
same,growth inhibition,[11]; [16],87% (active)
same,growth inhibition,[11]; at 50.0 µM,76% (active)
same,growth inhibition,[11]; at 100.0 µM,80% (active)
same,growth inhibition,[12]; at 1.2 µM,-23%
same,growth inhibition,[12]; at 3.7 µM,-16%
same,growth inhibition,[12]; at 11.0 µM,15%
same,growth inhibition,[12]; at 33.0 µM,50%
same,growth inhibition,[12]; at 100.0 µM,55%
same,growth inhibition,[13]; [15],5%
same,growth inhibition,[13]; [16],59%
same,growth inhibition,[13]; at 50.0 µM,34%
same,growth inhibition,[14]; at 1.2 µM,-28%
same,growth inhibition,[14]; at 3.7 µM,-28%
same,growth inhibition,[14]; at 11.0 µM,-17%
same,growth inhibition,[14]; at 33.0 µM,3%
same,growth inhibition,[14]; at 100.0 µM,26%
